{"source": "paper PMC7862700", "about": "“An all-to-all approach to the identification of sequence-specific readers for epigenetic DNA modifications on cytosine”", "assay_in_all_cases": "DAPPL (digital affinity profiling via proximity ligation, sequencing); 10 mM Tris-HCl pH 7.5, 50 mM NaCl, 1 mM DTT, 4% glycerol, room temperature, 30 min; GST-TFs on glutathione beads, 16-mer random dsDNA library, 0.1% formaldehyde crosslink after washing; high values mean tight binding", "conditions_in_all_cases": "protein: recombinant; tags: N-terminal GST; dsDNA, one strand shown", "key": {"FLI1": {"target": "T1, FLI1 (Homo sapiens, UniProt Q01543 1-452)", "T1 sequence": "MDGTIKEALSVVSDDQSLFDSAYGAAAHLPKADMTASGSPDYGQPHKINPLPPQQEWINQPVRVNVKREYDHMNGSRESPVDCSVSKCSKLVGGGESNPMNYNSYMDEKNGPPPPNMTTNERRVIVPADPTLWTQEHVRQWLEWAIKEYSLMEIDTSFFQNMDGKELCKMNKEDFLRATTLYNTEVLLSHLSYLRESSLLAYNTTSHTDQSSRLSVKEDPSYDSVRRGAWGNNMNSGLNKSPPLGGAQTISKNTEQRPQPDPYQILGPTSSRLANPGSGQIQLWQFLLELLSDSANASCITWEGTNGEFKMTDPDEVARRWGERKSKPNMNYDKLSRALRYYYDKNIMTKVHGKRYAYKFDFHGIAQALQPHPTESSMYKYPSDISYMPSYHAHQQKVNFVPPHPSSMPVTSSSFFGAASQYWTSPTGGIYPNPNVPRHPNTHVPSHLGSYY", "method_in_brief": "(§1)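 Beads coated with glutathione captured GST-fused human transcription factors that had been expressed in yeast, and the factors were then given DNA barcodes and pooled with a tag-only sample. The pools were incubated with 200 nmole of a random double-stranded 16-mer DNA library in Tris/NaCl/DTT/glycerol buffer for 30 min at room temperature, washed, crosslinked with 0.1% formaldehyde and proximity-ligated with BsaI/T4 ligase at 37 °C for 1 h. PCR amplification and Illumina NextSeq500 sequencing came last. Binding signal is each hexamer's read frequency for a factor divided by its frequency for the tag-only sample.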"}, "ELK1": {"target": "T2, ELK1 (Homo sapiens, UniProt P19419 1-428)", "T2 sequence": "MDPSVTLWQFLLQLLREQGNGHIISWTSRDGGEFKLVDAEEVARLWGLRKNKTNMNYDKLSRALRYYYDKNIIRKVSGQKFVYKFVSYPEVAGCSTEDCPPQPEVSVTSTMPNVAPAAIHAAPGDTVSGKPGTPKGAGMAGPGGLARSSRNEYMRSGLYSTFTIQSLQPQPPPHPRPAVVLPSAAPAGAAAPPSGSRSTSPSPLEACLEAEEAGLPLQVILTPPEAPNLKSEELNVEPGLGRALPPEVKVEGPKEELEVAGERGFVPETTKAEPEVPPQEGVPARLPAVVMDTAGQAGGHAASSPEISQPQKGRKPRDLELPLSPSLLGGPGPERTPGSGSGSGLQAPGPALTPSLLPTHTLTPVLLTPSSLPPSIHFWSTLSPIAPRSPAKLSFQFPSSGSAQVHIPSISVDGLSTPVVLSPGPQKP", "method_in_brief": "as §1"}, "GABPA": {"target": "T3, GABPA (Homo sapiens, UniProt Q06546 1-454)", "T3 sequence": "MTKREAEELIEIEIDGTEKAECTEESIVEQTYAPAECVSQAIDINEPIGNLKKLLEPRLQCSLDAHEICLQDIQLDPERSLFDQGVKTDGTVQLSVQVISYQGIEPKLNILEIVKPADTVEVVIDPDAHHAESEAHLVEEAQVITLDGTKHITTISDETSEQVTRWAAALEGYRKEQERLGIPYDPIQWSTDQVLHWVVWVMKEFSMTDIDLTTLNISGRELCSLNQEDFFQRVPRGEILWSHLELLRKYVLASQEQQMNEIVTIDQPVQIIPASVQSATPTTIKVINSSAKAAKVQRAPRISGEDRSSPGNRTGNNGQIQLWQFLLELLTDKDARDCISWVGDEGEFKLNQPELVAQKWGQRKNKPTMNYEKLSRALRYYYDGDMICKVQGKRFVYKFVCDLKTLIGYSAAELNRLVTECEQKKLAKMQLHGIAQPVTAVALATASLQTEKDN", "method_in_brief": "as §1"}, "ERG": {"target": "T4, ERG (Homo sapiens, UniProt P11308 1-479)", "T4 sequence": "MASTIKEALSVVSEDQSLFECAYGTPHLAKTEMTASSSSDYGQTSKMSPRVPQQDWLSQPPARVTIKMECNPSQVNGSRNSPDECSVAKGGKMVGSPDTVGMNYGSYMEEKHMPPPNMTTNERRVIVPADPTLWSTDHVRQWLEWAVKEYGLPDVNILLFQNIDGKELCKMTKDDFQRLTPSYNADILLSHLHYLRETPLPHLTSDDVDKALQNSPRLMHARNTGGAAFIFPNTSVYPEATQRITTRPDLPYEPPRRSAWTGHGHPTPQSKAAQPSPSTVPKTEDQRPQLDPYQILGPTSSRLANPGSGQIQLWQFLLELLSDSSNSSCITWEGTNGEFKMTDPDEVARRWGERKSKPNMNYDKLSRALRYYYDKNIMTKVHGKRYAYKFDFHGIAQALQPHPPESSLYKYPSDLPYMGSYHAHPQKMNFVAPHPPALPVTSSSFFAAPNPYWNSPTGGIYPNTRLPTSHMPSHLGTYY", "method_in_brief": "as §1"}, "ELF1": {"target": "ELF1 (Homo sapiens, UniProt P32519 1-619)", "sequence (P32519 whole entry)": "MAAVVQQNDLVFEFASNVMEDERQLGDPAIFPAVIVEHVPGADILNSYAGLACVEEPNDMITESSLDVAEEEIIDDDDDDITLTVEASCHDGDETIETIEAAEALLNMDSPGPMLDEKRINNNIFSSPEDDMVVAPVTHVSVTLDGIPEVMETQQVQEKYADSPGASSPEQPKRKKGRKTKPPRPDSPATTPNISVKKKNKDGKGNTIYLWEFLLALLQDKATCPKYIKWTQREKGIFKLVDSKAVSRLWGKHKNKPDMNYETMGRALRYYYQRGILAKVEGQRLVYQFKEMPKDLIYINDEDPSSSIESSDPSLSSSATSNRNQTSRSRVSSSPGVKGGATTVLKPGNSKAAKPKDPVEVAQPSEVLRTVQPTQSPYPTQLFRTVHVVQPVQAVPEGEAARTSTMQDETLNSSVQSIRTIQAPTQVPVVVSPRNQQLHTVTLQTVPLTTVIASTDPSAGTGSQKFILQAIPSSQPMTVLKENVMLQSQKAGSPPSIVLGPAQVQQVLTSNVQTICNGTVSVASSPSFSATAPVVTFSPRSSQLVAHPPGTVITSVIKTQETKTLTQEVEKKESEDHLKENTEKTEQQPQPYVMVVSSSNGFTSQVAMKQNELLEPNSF", "method_in_brief": "as §1"}, "EHF": {"target": "T5, EHF (Homo sapiens, UniProt Q9NZC4 1-300)", "T5 sequence": "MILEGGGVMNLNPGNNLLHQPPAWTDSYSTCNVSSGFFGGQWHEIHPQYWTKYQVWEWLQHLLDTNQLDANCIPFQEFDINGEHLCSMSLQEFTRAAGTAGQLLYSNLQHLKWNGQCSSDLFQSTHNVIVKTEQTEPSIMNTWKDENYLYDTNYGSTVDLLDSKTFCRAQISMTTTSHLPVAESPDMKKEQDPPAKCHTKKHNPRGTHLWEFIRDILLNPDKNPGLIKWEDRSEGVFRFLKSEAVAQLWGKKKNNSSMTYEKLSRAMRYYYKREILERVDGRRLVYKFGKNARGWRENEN", "method_in_brief": "as §1"}, "SPI1": {"target": "SPI1 (Homo sapiens, UniProt P17947 1-270)", "method_in_brief": "as §1"}, "SPIB": {"target": "SPIB (Homo sapiens, UniProt Q01892 1-262)", "sequence (Q01892 whole entry)": "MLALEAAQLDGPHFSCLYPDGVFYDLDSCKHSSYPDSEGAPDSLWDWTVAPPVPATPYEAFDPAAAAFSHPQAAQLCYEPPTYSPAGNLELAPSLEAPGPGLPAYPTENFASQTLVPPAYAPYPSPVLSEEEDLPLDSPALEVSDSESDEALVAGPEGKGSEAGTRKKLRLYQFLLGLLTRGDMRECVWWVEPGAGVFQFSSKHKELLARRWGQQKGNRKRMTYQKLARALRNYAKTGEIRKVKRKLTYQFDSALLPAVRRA", "method_in_brief": "as §1"}, "ELK3": {"target": "T6, ELK3 (Homo sapiens, UniProt P41970 1-407)", "T6 sequence": "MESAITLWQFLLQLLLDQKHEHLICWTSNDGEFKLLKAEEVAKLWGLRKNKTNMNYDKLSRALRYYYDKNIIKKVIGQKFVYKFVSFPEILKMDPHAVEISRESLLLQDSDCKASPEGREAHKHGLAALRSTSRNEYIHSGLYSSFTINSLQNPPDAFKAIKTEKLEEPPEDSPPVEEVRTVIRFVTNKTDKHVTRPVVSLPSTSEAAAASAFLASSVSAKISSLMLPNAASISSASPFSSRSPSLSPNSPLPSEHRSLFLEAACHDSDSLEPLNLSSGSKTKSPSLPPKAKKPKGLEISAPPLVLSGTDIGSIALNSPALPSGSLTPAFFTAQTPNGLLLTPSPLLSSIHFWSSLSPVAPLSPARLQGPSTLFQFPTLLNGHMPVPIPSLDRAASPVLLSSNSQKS", "method_in_brief": "as §1"}}, "data": [{"sequence": "ATATAA", "values": [{"measurement": "binding signal", "setting": "FLI1", "result": "1.15 fold enrichment (6-mer frequency, TF over GST control)"}, {"measurement": "binding signal", "setting": "ELK1", "result": "1.22 fold enrichment (6-mer frequency, TF over GST control)"}, {"measurement": "binding signal", "setting": "GABPA", "result": "1.2 fold enrichment (6-mer frequency, TF over GST control)"}, {"measurement": "binding signal", "setting": "ERG", "result": "1.15 fold enrichment (6-mer frequency, TF over GST control)"}, {"measurement": "binding signal", "setting": "ELF1", "result": "1.24 fold enrichment (6-mer frequency, TF over GST control)"}, {"measurement": "binding signal", "setting": "EHF", "result": "1.21 fold enrichment (6-mer frequency, TF over GST control)"}, {"measurement": "binding signal", "setting": "SPI1", "result": "1.1 fold enrichment (6-mer frequency, TF over GST control)"}, {"measurement": "binding signal", "setting": "SPIB", "result": "1.22 fold enrichment (6-mer frequency, TF over GST control)"}, {"measurement": "binding signal", "setting": "ELK3", "result": "1.25 fold enrichment (6-mer frequency, TF over GST control)"}]}]}
